Experimental data from PubChem BioAssay (NCI).
This is part of a sample that, as a whole, favours compounds with a hit. Of some 79,000 tested, about 15% had one in any assay. No stated cut-off is given here; in the data, active means growth inhibition above about 70%; inactive means the rest.

Tests used:
[1] = NCI Yeast Anticancer Drug Screen. Data for the rad50 strain (AID 155);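 further: 0% = growth of vehicle-only cultures of the same strain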; settings: S. cerevisiae rad50 strain growth inhibition; at 50.0 µM; hits give high values
Outline: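 Compounds were tested on a yeast strain with an engineered DNA damage repair alteration; the reported value is growth inhibition normalised to vehicle treatment.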

[2] = NCI Yeast Anticancer Drug Screen. Data for the mec2-1 strain (AID 157); settings: S. cerevisiae mec2-1 strain, at 50.0 µM, hits give high values
Outline: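 Strain: mec2-1 (DNA repair/cell cycle alteration). Compound exposure, then growth measured; inhibition expressed relative to vehicle.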

[3] = NCI Yeast Anticancer Drug Screen. Data for the sgs1 mgt1 strain (AID 161);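 further: 0% = growth of cultures given vehicle only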; settings: S. cerevisiae sgs1 mgt1 strain, at 50.0 µM, hits give high values
Outline: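 Read-out: growth inhibition vs vehicle controls. Cells: mutant yeast strain deficient in DNA damage repair.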

[4] = NCI Yeast Anticancer Drug Screen. Data for the bub3 strain (AID 167); settings: S. cerevisiae bub3 mutant strain, at 50.0 µM, hits give high values
Outline: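 Growth of a checkpoint-deficient yeast mutant is measured after compound exposure. Values represent inhibition relative to vehicle.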

[5] = NCI Yeast Anticancer Drug Screen. Data for the mlh1 rad18 strain (AID 175); settings: S. cerevisiae mlh1 rad18 strain growth inhibition; at 50.0 µM; hits give high values
Outline: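 Read-out is yeast growth inhibition, calculated against vehicle-only controls. The compound was applied to a strain engineered with DNA damage repair alterations.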

[6] = NCI Yeast Anticancer Drug Screen. Data for the cln2 rad14 strain (AID 165);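 further: 0% = growth equal to vehicle treated cultures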; settings: S. cerevisiae cln2 rad14 strain, at 50.0 µM, hits give high values
Outline: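 Compounds are applied to the cln2 rad14 yeast strain, and growth is then compared with that of vehicle-treated cultures to give inhibition.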

Measured: growth inhibition

Cn1cnc2c(=O)[nH]c(=O)[nH]c21
inactive: [1] 25.9% | [2] -10.9% | [3] -43.4% | [4] -34.8% | [5] 10.2%

C=C1CC2(C)CCC(OC(=O)C3(C)OC3C)C(C)(OC(C)=O)C2CC1=C(C)C (stereo not drawn)
inactive: [1] 7.7% | [2] -36.8% | [6] 16.2% | [4] -4.85% | [5] -55%

O=S(=O)(O)c1cc(O)c2c(O)cc(S(=O)(=O)O)cc2c1
inactive: [1] -0.75% | [2] -20.1% | [3] -21.2% | [4] -8.1% | [5] -4.7%

COC(=O)c1nc(Br)cnc1N
inactive: [1] 8.05% | [2] -8.4% | [3] 2.1% | [4] 4% | [5] -0.45%

CCC(c1ccc(N(C)C)cc1)C1NC(=S)NC1=O (stereo not drawn)
inactive: [1] -4.2% | [2] -27.8% | [3] -17.6% | [6] 0.85% | [4] 11.8% | [5] -9.55%

COc1ccc(-c2coc3c4c(ccc3c2=O)OCO4)cc1OC
inactive: [1] 3.6% | [2] -13.4% | [6] 7.2% | [4] -8.45% | [5] -30.8%

C=C1CCN(c2ccccc2)C1=O
inactive: [1] 5.3% | [2] -2.6% | [3] -5.15% | [4] -5.05% | [5] -4.55%

COc1ccc(CC2C(=O)NC(=O)NC2=O)cc1OCc1ccccc1
inactive: [1] 14.7% | [2] -1.75% | [6] -10% | [4] -17.4% | [5] -44.6%

COc1ccc(N=C(C)C(C)=Nc2ccc(OC)cc2)cc1
inactive: [1] -3% | [2] 3% | [6] 14.1% | [4] 11.6% | [5] -17.7%

OCC(CO)(CO)COCC(CO)(CO)COCC(CO)(CO)CO
inactive: [1] -43% | [2] -42.5% | [3] -20.9% | [4] -9.15% | [5] -25.1%

NC(N)=Nc1ccc(CC(N)C(=O)O)cc1 (stereo not drawn)
inactive: [1] -0.5% | [2] -18.8% | [3] -13.4% | [6] 15.2% | [4] -3.8% | [5] -25.6%

CC(=N/N=C/c1ccccn1)/C(C)=N/N=C(C)/C(C)=N/N=C(C)/C(C)=N/N=C(C)/C(C)=N\N=C\c1ccccn1
inactive: [1] 24.1% | [2] 21.9% | [6] 16.7% | [4] 8.15% | [5] -21.6%

CCCCCCSC[C@H](OC(C)=O)[C@@H](OC(C)=O)[C@@H](OC(C)=O)[C@@H](COC(C)=O)OC(C)=O
inactive: [1] -7% | [2] -14.8% | [6] -2.95% | [4] 9% | [5] -5.35%

COc1ccc2c(=O)c(-c3cc4c(cc3OC)OCO4)coc2c1
inactive: [1] -26.5% | [2] -30.9% | [6] -3.1% | [4] -33.5% | [5] -56.4%

CC(C)Cc1ccc(C(C)C(=O)O)cc1 (stereo not drawn)
inactive: [1] 0.5% | [2] 9.7% | [3] -4.5% | [4] -26.1% | [5] 3.25%

CC1CC(=O)N(N(C)C)C2(C#N)C(=O)N=C(N)C12C#N (stereo not drawn)
inactive: [1] 15.4% | [2] 22.6% | [6] 2.75% | [4] -4% | [5] -4.75%

Cc1ccc(OCC2OC(n3cnc4c(Cl)nc(Cl)nc43)CC2Oc2ccc(C)cc2)cc1 (stereo not drawn)
inactive: [1] -20.4% | [2] -21.6% | [3] 23.1% | [6] 7.45% | [4] 27.4% | [5] -33.5%

[O-]c1ccccc1/C=N/C(/N=C/c1ccccc1[O-])c1ccccc1O.[O-]c1ccccc1/C=N/C(/N=C/c1ccccc1[O-])c1ccccc1O.[Zr+4]
inactive: [1] 0.55% | [2] 6.4% | [3] -1.6% | [4] 14.2% | [5] 2.4%

c1ccc(-c2cccc3ccccc23)cc1
inactive: [1] 32.6% | [2] 6.7% | [3] 2.65% | [4] -11.2% | [5] 16.4%

COc1ccc(/C=c2\[nH]c3nc(=O)c(N4CCOCC4)c(N)n3c2=O)cc1
inactive: [1] 0.9% | [2] -19.4% | [6] -11.8% | [4] -26.1% | [5] -10.2%
